In PubChem BioAssay (EPA / NIEHS) one finds outcome and AC50 data, which are given here for eleven compounds.

“And” between values parts separate entries of the source, which are not always exact repeats. Identical values can stand only once. Inconclusive results are not listed. A structure can be active in one record and inactive in another. The source made the active and inactive calls. The calls were made as follows, unless noted: active = hit-call score of the fitted dose curve at least 0.9, where 1 is the maximum; inactive = score below 0.9.

A short description of assay [1]: ATG_NFI_CIS: Attagene CIS-FACTORIAL HepG2 Assay for human Nuclear Factor I (NFI) (AID 2282989). As to conditions: HepG2 cis-regulatory reporter, NFI response element transcription; actives raise or lower the signal. The method, boiled down:
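Read-out: reporter mRNA via RT-PCR plus capillary electrophoresis with fluorescence detection. Transiently transfected HepG2 (endogenous TF activity on cis promoters), 24 h compound exposure; gain or loss of signal fitted against DMSO.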

In assay [2] the target is Myc proto-oncogene protein (Homo sapiens) (UniProt P01106). Description: ATG_Myc_CIS: Attagene CIS-FACTORIAL HepG2 Assay for human Myelocytomatosis (Myc) Proto-Oncogene Transcription Factor (AID 2282990). The note with it: HepG2, Attagene cis-reporter transcription factor activity; actives raise or lower the signal. The method, boiled down: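 Cells of the HepG2 human liver line bear multiple cis-driven reporter transcription units. Reporter mRNA after 24 h exposure is reverse-transcribed, amplified, labelled and resolved by capillary electrophoresis, with gain- or loss-of-signal fitting relative to DMSO.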
Sequence of Myc proto-oncogene protein (Homo sapiens) (P01106 whole entry, looked up): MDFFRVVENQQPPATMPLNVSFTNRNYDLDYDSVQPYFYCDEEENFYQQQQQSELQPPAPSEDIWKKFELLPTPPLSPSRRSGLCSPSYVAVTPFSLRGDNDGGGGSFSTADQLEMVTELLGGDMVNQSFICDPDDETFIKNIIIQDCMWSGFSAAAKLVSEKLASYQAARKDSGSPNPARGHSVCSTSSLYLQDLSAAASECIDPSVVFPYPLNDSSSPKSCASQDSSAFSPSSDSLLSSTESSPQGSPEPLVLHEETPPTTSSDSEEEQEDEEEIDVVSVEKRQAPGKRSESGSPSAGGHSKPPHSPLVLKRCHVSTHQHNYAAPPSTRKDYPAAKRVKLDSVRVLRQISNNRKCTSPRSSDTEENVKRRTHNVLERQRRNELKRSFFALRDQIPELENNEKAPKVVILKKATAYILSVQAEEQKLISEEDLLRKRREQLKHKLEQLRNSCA

A short description of assay [3]: ATG_NF_kB_CIS: Attagene CIS-FACTORIAL HepG2 Assay for human Nuclear Factor Kappa B (NF-kB) (AID 2282991). As to conditions: HepG2 Attagene cis-factorial NF-kB reporter mRNA; actives raise or lower the signal. An outline of the steps: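 Multiplexed cis-reporter assay in transiently transfected HepG2. 24 h treatment; RNA isolated, RT-PCR, labelled fragments resolved by CE. DMSO baseline.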

A short description of assay [4]: ATG_NRF2_ARE_CIS: Attagene CIS-FACTORIAL HepG2 Assay for human Nuclear Factor Erythroid 2 Related Factor 2 (NFR2) response to Antioxidant Response Elements (ARE) (AID 2282992).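 As to AC50: reporter mRNA level measured by RT-PCR and capillary electrophoresis fluorescence.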 The note with it: HepG2 Attagene ARE/NRF2 reporter, transcription factor activity; actives raise or lower the signal. An outline of the steps: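 Multiplexed reporter mRNA profiling in HepG2 after a 24 h chemical exposure. Curves fitted in both directions relative to DMSO negative control.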

Assay [5] can be described thus: ATG_Oct_MLP_CIS: Attagene CIS-FACTORIAL HepG2 Assay for human Octamer-Binding Transcription Factor (Oct) (AID 2282993). As to conditions: HepG2 Attagene cis-factorial Oct reporter, mRNA; actives raise or lower the signal. An outline of the steps: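 Read-out: reporter mRNA via RT-PCR plus capillary electrophoresis of 6-FAM-labelled fragments. Transiently transfected HepG2, 24 h exposure, endogenous TF activity on cis elements. Gain or loss of signal fitted relative to DMSO.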

Assay [6] deals with Cellular tumor antigen p53 (Homo sapiens) (UniProt P04637). Nature of the assay: ATG_p53_CIS: Attagene CIS-FACTORIAL HepG2 Assay for human p53 Transcription Factor (AID 2282994). As to conditions: HepG2 p53 cis-element reporter, Attagene mRNA; actives raise or lower the signal. An outline of the steps: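 Multiplexed reporter mRNA assay in human HepG2 liver cells; cis-regulated units report endogenous factor activity. Values come from bidirectional curve fitting against DMSO negative control after 24 h treatment.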
Sequence of Cellular tumor antigen p53 (Homo sapiens) (P04637 whole entry, looked up): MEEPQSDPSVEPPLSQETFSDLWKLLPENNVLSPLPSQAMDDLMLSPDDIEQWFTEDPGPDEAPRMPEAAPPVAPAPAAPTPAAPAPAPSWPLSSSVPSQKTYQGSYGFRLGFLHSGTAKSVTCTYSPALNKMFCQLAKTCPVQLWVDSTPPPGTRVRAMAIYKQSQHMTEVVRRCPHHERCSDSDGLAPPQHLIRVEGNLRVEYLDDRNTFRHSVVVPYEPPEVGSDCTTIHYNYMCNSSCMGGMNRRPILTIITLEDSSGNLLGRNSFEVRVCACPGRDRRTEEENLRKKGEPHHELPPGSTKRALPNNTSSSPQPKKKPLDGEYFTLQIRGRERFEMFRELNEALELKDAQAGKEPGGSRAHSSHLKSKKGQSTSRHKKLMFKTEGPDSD

In assay [7] the target is human Peroxisome Proliferator-activated Receptor delta (PPARd), PPARD (gene 5467) (UniProt Q03181). Description: ATG_PPARd_TRANS: Attagene TRANS-FACTORIAL HepG2 Assay for human Peroxisome Proliferator-activated Receptor delta (PPARd) (AID 2283002; active = hit-call score of the fitted dose curve at least 0.9, where 1 is the maximum). The method, boiled down: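 Cell-based TRANS reporter: HepG2, transient MRTU transfection, 24 h exposure. Readout = reporter mRNA (RT-PCR/CE, 6-FAM). Gain-of-signal fit vs DMSO control.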
Sequence of human Peroxisome Proliferator-activated Receptor delta (PPARd), PPARD (gene 5467) (Q03181 whole entry, looked up): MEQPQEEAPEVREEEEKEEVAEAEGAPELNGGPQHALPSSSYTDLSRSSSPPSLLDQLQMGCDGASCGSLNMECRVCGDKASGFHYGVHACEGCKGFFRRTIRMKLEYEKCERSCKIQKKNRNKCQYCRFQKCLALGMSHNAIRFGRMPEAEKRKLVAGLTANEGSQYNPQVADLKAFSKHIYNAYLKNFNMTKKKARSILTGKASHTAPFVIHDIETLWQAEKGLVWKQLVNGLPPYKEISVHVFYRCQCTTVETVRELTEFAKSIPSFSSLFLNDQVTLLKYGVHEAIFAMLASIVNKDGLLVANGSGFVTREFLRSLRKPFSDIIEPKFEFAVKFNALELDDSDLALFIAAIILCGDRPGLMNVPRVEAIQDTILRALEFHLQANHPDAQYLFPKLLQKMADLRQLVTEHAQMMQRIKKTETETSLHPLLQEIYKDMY

Assay [8] has as its target Peroxisome proliferator-activated receptor gamma (Homo sapiens) (UniProt P37231). Nature of the assay: ATG_PPARg_TRANS: Attagene TRANS-FACTORIAL HepG2 Assay for human Peroxisome Proliferator-activated Receptor-gamma (PPARg) (AID 2283007; active = hit-call score of the fitted dose curve at least 0.9, where 1 is the maximum). The method, boiled down:
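Human hepatoma HepG2, transient MRTU transfection, 24 h treatment. mRNA reporter signal by RT-PCR plus capillary electrophoresis, fluorescence detection; fitted for increase over DMSO negative control.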

Assay [9] addresses Nuclear receptor subfamily 1 group I member 2 (Homo sapiens) (UniProt O75469). Description: ATG_PXR_TRANS: Attagene TRANS-FACTORIAL HepG2 Assay for human Pregnane X Receptor (PXR) (AID 2283008; active = hit-call score of the fitted dose curve at least 0.9, where 1 is the maximum). The method, boiled down:
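Measures mRNA induction of a GAL4-UAS-driven reporter in human HepG2 cells transiently expressing PXR fused to Gal4, following 24 h treatment. DMSO served as negative control and baseline.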

Assay [10] deals with human RAR-related Orphan Receptor beta (RORb), RORB (gene 6096) (UniProt Q92753). Nature of the assay: ATG_RORb_TRANS: Attagene TRANS-FACTORIAL HepG2 Assay for human RAR-related Orphan Receptor beta (RORb) (AID 2283010; active = hit-call score of the fitted dose curve at least 0.9, where 1 is the maximum). The method, boiled down:
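Readout is reporter-gene mRNA induction, detected as fluorescence after RT-PCR and capillary electrophoresis, fitted for gain of signal against DMSO controls. Transiently transfected HepG2 liver cells carrying GAL4-UAS reporter constructs were treated for 24 hours.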

Assay [11] concerns the target human Retinoic Acid Receptor beta (RARb), RARB (gene 5915) (UniProt P10826). Description: ATG_RARb_TRANS: Attagene TRANS-FACTORIAL HepG2 Assay for human Retinoic Acid Receptor beta (AID 2283004; active = hit-call score of the fitted dose curve at least 0.9, where 1 is the maximum). The method, boiled down:
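HepG2, transient MRTU transfection, NR–Gal4 chimera, 24 h treatment; RT-PCR plus CE fluorescence detection of reporter mRNA; gain of signal vs DMSO.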

In assay [12] the target is human Retinoic Acid Receptor gamma (RARg), RARG (gene 5916) (UniProt P13631). Nature of the assay: ATG_RARg_TRANS: Attagene TRANS-FACTORIAL HepG2 Assay for human Retinoic Acid Receptor gamma (RARg) (AID 2283009; active = hit-call score of the fitted dose curve at least 0.9, where 1 is the maximum). The method, boiled down: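 Transient transfection of HepG2 with multi-reporter constructs, then 24 h chemical treatment. Total RNA isolated, reverse-transcribed, PCR-amplified, fluorescently labelled and resolved by capillary electrophoresis; activity scored as mRNA induction versus DMSO.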
Sequence of human Retinoic Acid Receptor gamma (RARg), RARG (gene 5916) (P13631 whole entry, looked up): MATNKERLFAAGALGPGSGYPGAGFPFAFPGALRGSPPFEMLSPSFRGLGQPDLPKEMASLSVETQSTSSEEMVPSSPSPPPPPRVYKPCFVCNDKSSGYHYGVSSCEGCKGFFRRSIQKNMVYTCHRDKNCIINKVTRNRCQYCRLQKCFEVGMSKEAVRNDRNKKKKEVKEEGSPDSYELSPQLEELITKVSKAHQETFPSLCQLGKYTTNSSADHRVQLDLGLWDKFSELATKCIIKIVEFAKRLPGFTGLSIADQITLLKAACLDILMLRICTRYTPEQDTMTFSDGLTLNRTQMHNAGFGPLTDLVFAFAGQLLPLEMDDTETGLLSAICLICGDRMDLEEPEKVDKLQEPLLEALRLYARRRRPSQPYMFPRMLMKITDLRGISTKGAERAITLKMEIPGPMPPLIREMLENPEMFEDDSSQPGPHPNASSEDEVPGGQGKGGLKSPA

Assay [13] concerns the target Retinoic acid receptor alpha (Homo sapiens) (UniProt P10276). Description: ATG_RARa_TRANS: Attagene TRANS-FACTORIAL HepG2 Assay for human Retinoic Acid Receptor alpha (RARa) (AID 2283005; active = hit-call score of the fitted dose curve at least 0.9, where 1 is the maximum). The method, boiled down: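 Reporter transcripts, measured by RT-PCR with fluorescent labeling and capillary electrophoresis after 24 h dosing, reflect activity of an exogenous human RARa–GAL4 fusion in transiently transfected HepG2. Fitted for increase relative to DMSO.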

Assay [14] in a line: BSK_3C_TissueFactor: BioMAP Diversity Plus: 3C Assay for Tissue Factor Biomarker Activity (AID 2282997). The note with it: BioMAP 3C HUVEC, tissue factor biomarker readout; actives raise or lower the signal. An outline of the steps:
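Values derive from bidirectional curve fitting against DMSO of Tissue Factor ELISA signals, taken 24 h after dosing primary human umbilical vein endothelial cells.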

Assay [15] is described as follows: BSK_3C_uPAR: BioMAP Diversity Plus: 3C Assay for Urokinase-type plasminogen activator receptor (uPAR) Biomarker Activity (AID 2282998). As to conditions: BioMAP 3C HUVEC, uPAR biomarker ELISA; actives raise or lower the signal. An outline of the steps: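 HUVEC primary cells; 24 h post-dose; uPAR by ELISA; gain or loss of signal fitted bidirectionally vs DMSO baseline.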
(In an ELISA, binding on a coated surface is turned into a signal by an enzyme label.)

Assay [16] in a line: BSK_3C_VCAM1: BioMAP Diversity Plus: 3C Assay for Vascular cell adhesion molecule 1 (VCAM1) Biomarker Activity (AID 2282999). As to conditions: BioMAP 3C HUVEC, VCAM1 ELISA, cytokine-stimulated; actives raise or lower the signal. An outline of the steps: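 Endothelial cells from human umbilical vein are treated with test chemical. At 24 h, VCAM-1 is measured by ELISA, and responses in either direction are fitted relative to DMSO.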

Assay [17] is described as follows: BSK_4H_Eotaxin3: BioMAP Diversity Plus: 4H Assay for Eotaxin 3 Biomarker Activity (AID 2283000). The note with it: primary human endothelial cells (HUVEC); actives raise or lower the signal. An outline of the steps:
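Endothelial primary cells (human umbilical vein) exposed to compound for 24 h. ELISA detection of Eotaxin-3.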

Read-out in assay [18]: Intercellular Adhesion Molecule 1 (ICAM1), ICAM1 (gene 3383)
Nature of the assay: BSK_3C_ICAM1: BioMAP Diversity Plus: 3C Assay for Intercellular Adhesion Molecule 1 (ICAM1) Biomarker Activity (AID 2283003). The note with it: primary human endothelial cells (HUVEC); actives raise or lower the signal. An outline of the steps: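 ICAM-1 levels measured by ELISA after HUVEC cultures in the 3C system had been dosed for 24 h. Gain or loss of signal relative to DMSO was fitted in both directions.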

Assay [19] in a line: BSK_3C_Proliferation: Cell Proliferation Assessment in the BioMAP Diversity Plus: 3C Assay (AID 2283006).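 Also: potency may reflect either rise or fall in cell number versus DMSO.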 As to conditions: primary human endothelial cells (HUVEC). The method, boiled down:
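Read-out is total protein by SRB absorbance at 560 nm, taken as a proxy for relative cell number. Primary human umbilical vein endothelium cultured below confluence was dosed for 48 h, TCA-fixed and SRB-stained; curves were fitted bidirectionally versus DMSO.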

Assay [20] deals with human Peroxisome Proliferator-activated Receptor alpha (PPARa), PPARA (gene 5465) (UniProt Q07869). Nature of the assay: ATG_PPARa_TRANS: Attagene TRANS-FACTORIAL HepG2 Assay for human Peroxisome Proliferator-activated Receptor alpha (PPARa) (AID 2283001; active = hit-call score of the fitted dose curve at least 0.9, where 1 is the maximum). The method, boiled down: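 Read-out is fluorescence of reporter cDNA fragments resolved by capillary electrophoresis after RT-PCR. Human HepG2 liver cells carried transfected PPARa-Gal4 chimera and GAL4-UAS reporter units, treated 24 h; activity scored as increase over DMSO.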
Sequence of human Peroxisome Proliferator-activated Receptor alpha (PPARa), PPARA (gene 5465) (Q07869 whole entry, looked up, the tested form may be a part): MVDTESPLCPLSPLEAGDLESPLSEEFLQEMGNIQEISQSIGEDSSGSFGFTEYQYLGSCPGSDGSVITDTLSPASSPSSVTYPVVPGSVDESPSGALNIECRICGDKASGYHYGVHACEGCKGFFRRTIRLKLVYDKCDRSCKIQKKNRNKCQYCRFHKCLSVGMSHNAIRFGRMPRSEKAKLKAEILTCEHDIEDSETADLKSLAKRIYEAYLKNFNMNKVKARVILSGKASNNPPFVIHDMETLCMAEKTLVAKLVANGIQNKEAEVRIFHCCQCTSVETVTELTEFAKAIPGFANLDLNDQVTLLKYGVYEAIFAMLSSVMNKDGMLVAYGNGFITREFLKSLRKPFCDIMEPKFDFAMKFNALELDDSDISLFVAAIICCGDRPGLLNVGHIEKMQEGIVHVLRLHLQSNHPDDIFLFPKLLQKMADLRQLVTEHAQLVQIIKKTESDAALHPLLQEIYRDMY

Sequence of human Retinoic Acid Receptor beta (RARb), RARB (gene 5915) (P10826 whole entry, looked up, the tested form may be a part): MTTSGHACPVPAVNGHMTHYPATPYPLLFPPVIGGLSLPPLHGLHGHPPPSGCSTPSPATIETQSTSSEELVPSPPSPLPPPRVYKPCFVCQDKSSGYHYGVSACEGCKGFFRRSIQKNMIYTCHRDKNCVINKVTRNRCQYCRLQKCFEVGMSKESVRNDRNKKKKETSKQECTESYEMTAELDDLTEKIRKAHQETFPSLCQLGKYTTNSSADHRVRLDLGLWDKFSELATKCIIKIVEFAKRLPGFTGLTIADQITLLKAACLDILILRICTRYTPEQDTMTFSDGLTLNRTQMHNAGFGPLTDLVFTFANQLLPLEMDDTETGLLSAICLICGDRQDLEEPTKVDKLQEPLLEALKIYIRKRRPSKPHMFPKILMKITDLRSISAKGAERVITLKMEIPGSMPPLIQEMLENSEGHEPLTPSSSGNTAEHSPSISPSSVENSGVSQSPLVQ
Sequence of Nuclear receptor subfamily 1 group I member 2 (Homo sapiens) (O75469 whole entry, looked up, the tested form may be a part): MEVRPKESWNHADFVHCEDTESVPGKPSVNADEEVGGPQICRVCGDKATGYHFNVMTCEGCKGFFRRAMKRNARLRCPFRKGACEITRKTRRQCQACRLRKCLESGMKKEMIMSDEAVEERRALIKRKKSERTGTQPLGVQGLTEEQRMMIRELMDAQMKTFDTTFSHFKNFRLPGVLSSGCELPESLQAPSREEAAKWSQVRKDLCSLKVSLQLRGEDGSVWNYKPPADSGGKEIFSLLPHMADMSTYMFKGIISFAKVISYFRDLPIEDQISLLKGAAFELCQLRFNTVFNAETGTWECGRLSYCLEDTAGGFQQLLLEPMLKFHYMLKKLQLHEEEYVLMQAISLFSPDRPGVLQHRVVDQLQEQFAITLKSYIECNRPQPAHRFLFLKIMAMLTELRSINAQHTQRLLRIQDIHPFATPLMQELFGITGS
Sequence of human RAR-related Orphan Receptor beta (RORb), RORB (gene 6096) (Q92753 whole entry, looked up, the tested form may be a part): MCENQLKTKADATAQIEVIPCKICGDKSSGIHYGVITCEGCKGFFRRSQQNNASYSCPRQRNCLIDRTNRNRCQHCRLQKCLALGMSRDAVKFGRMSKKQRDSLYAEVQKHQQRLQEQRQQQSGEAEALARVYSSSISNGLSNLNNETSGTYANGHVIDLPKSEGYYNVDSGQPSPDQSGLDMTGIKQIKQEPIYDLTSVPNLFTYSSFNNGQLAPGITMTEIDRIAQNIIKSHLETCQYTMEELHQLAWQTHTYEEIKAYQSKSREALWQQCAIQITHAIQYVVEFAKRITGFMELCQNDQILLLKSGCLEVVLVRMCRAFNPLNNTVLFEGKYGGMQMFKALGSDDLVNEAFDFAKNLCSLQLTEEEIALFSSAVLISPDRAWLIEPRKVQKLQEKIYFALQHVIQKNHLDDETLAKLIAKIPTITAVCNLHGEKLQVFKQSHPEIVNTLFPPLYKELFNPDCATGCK
Sequence of Retinoic acid receptor alpha (Homo sapiens) (P10276 whole entry, looked up, the tested form may be a part): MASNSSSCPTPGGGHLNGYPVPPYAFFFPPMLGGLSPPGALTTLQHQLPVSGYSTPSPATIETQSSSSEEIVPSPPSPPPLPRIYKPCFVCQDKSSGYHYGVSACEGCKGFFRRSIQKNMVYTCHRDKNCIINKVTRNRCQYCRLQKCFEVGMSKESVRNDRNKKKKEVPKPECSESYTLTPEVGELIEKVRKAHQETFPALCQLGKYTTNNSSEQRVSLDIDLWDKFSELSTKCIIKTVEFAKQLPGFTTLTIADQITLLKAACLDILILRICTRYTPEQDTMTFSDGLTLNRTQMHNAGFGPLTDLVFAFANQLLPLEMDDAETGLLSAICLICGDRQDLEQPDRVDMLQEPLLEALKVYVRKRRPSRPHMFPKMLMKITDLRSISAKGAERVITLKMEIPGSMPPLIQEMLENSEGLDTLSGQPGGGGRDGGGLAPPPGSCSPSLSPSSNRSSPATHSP
Sequence of Peroxisome proliferator-activated receptor gamma (Homo sapiens) (P37231 whole entry, looked up): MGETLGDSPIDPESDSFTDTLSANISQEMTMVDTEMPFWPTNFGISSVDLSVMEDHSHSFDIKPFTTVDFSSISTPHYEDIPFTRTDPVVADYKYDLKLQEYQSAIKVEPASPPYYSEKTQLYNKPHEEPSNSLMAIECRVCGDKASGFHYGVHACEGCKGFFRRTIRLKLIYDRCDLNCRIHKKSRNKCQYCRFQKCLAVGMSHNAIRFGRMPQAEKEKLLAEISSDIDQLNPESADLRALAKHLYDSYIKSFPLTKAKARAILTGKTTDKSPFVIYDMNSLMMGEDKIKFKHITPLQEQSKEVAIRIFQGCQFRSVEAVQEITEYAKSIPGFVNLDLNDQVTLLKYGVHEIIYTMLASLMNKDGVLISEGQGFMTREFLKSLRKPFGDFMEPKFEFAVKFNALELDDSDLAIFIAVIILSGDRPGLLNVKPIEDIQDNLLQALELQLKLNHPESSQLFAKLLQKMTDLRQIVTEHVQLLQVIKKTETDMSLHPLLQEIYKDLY

With `COc1ccc(N)c([N+](=O)[O-])c1`, the call in [1], in assay [2], in assay [3], in assay [4], in assay [5] and in [6] was inactive. Further, the result in assay [7], in assay [8], in assay [9] and in [10] was inactive.
As to `CC1(C)O[C@@H]2[C@@H](CO[C@@]3(COS(N)(=O)=O)OC(C)(C)O[C@@H]23)O1`, the result in [1], in assay [2], in assay [3], in assay [4], in assay [5] and in [6] was inactive. The outcome in assay [8] and in assay [9] was inactive.
With `C=C[Si]1(C)O[Si](C)(C=C)O[Si](C)(C=C)O[Si](C)(C=C)O1` (configuration not stated), the compound was classed as inactive in assay [1], in assay [2], in [5], in assay [6] and in assay [8]. Also, the AC50 was 19.8 µM (active) in assay [3], 12 µM (active) in [4] and 4.48 µM (active) in assay [9].
For the compound `N[C@@H](Cc1cc(I)c(Oc2cc(I)c(O)c(I)c2)c(I)c1)C(=O)O`, the outcome in [1], in [2], in assay [3], in [5], in assay [6] and in assay [7] was inactive. Further, in [10], the call was inactive. The AC50 was 36.5 µM (active) in assay [4], 6.06 µM (active) in [8] and 3.79 µM (active) in [9].
`CC1CC(O)CC(C)(C)C1` (configuration not stated): the result in [1], in assay [2], in assay [3], in assay [4], in [5] and in assay [6] was inactive. Moreover, the result in [11], in assay [9], in assay [12] and in [10] was inactive.
`CSc1c(Cl)c(Cl)c(Cl)c(Cl)c1Cl`: the concentration at half-maximal activity (AC50) in assay [1] was 154 µM (active); in assay [2], 167 µM (active); in [4] it was 48.4 µM (active); in [5], 139 µM (active); in assay [8], 6.23 µM (active). For the same compound, the outcome in assay [3], in [6], in assay [11] and in [12] was inactive.
As to `O=C(O)c1cccnc1C(=O)O`, the call in assay [1], in assay [2], in assay [3], in assay [4], in assay [5] and in assay [6] was inactive. For the same compound, the compound was classed as inactive in assay [11], in assay [13] and in [12].
Consider `C[C@H]1C[C@@H](O)CC(C)(C)C1`, for which the call in assay [1], in [2], in [3], in assay [4], in assay [5] and in assay [6] was inactive. The outcome in assay [11], in assay [13], in assay [8], in assay [9], in [12] and in [10] was inactive.
With `CC1(C)CCC[C@]2(C)[C@H]3CCO[C@]3(C)CC[C@@H]12`, the compound was called inactive in assay [1], in [2], in assay [3], in [5], in assay [15] and in [16]. The result in assay [7], in [8], in assay [12] and in [10] was inactive. Further, the AC50 in [4] is 155 µM (active); in assay [14], 32 µM (active) and 30.7 µM (active); in assay [15] it was 32.9 µM (active); in assay [17] it was 33.2 µM (active) and 35 µM (active); in [18], 31.2 µM (active) and 38.9 µM (active); in [19], 32.6 µM (active) and 33.6 µM (active). In addition, the AC50 in [9] was 32.6 µM (active).
Consider `CCCCC(CC)COC(C)=O` (configuration not stated), for which the compound was classed as inactive in [1], in assay [2], in assay [3], in assay [4], in assay [5] and in assay [20]. The outcome in [7], in assay [11], in assay [13] and in [12] was inactive.
Turning to `COc1ccc(CCO)cc1`, the result in [1], in [2], in [3], in assay [4], in assay [5] and in assay [20] was inactive. Also, the compound was classed as inactive in assay [11], in assay [8] and in assay [12].

A word on the AC50: it is the concentration giving half of the maximal activity seen.
